# According to PubChem BioAssay (NCI):
# The panel holds about 83,000 compounds, 20% with a hit somewhere; the sample as a whole holds those more often.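 Cell lines were cultured in 96-well plates, exposed to a single compound concentration, and assessed for percent growth 48 hours later.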 Calls of active or inactive are those of the source. Rule for the calls: active = growth percent below 10; inactive = the rest.
# Test system: MDA-MB-468 breast
# Test: NCI-60 one-dose screen, 48 h (100 = growth as untreated, 0 = no growth, -100 = all killed)
# Conditions: 10 µM unless noted
row,SMILES,growth
1,CSc1nc2ccccc2cc1/C=C1/C=C(c2ccccc2)NC1=O,61.6% (inactive)
2,CCCC(=O)NC(c1ccc2c(c1)OC(F)(F)O2)c1cc(C)c2cccnc2c1O (stereo not given),-14.7% (active)
3,O=C(/C=C/C12c3ccccc3C(c3ccccc31)C1C(=O)NC(=O)C12)c1cccs1 (stereo not given),45.8% (inactive)
4,CS(=O)(=O)O[C@@H]1C(=O)N(c2cc3c4ccccc4ccc3c3ccccc23)[C@H]1c1ccc(F)cn1,30.4% (inactive)
5,Cc1ccc(C2(C)NC(=O)N(CC(=O)Nc3cccc(C)c3)C2=O)cc1 (stereo not given),89% (inactive)
6,c1ccc(-c2ccc(-c3ccccc3)[nH]2)cc1,70.1% (inactive)
7,COC1OC(COC(C)=O)C(OC(C)=O)C(OC(C)=O)C1OC(C)=O (stereo not given),108% (inactive)
8,CCCC(=O)Oc1ccc2ccccc2c1,94% (inactive)
9,O=C(CN1CCOCC1)Nc1ccc(-c2nc3ccccc3s2)cc1,-6.69% (active)
10,O=C(/C=C/c1ccccc1)c1ccc(Nc2nc(NCCO)nc(Nc3ccc(Cl)cc3)n2)cc1,64.5% (inactive)
11,Cc1ccc(C(=O)c2ccc(CC(=O)N/N=C/c3cccc(O)c3O)n2C)cc1,54.9% (inactive)
12,COc1ccc(/C=C/c2nc(-c3n[nH]c(=O)n3-c3ccccc3)c3ccccc3n2)cc1,100% (inactive)
13,O=C(O)CCCCNC(=O)c1ccccc1,97.7% (inactive)
14,CCCCCCCCCCCCCCCCCC1OCC(COC(=O)O[C@]2(CC)C(=O)OCc3c2cc2n(c3=O)Cc3cc4ccccc4nc3-2)O1 (stereo not given in full),69.9% (inactive)
15,CN1CCN(C(=O)c2ccc(NC(=O)Nc3ccc(-c4nc(N5CCOCC5)c5cccn5n4)cc3)cc2)CC1,-60.7% (active)
